From PubChem BioAssay AID1079 (Emory University Molecular Libraries Screening Center, 2008)
Potency and affinity values are given separately. Activity calls are given as the source filed them.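 Rule for the calls: active = fitted half-effect concentration IC50 at or below a set limit, with percent of control there 60 or less; inactive = the rest.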

Molecular target: Estrogen receptor (Homo sapiens) (UniProt P03372)
Test: blockers of SRC-3 recruitment to ERα – biochemical, ELISA, streptavidin-HRP readout, orthogonal assay, confirmation (AID 1079)

Sequence of Estrogen receptor (Homo sapiens) (P03372 whole entry, looked up): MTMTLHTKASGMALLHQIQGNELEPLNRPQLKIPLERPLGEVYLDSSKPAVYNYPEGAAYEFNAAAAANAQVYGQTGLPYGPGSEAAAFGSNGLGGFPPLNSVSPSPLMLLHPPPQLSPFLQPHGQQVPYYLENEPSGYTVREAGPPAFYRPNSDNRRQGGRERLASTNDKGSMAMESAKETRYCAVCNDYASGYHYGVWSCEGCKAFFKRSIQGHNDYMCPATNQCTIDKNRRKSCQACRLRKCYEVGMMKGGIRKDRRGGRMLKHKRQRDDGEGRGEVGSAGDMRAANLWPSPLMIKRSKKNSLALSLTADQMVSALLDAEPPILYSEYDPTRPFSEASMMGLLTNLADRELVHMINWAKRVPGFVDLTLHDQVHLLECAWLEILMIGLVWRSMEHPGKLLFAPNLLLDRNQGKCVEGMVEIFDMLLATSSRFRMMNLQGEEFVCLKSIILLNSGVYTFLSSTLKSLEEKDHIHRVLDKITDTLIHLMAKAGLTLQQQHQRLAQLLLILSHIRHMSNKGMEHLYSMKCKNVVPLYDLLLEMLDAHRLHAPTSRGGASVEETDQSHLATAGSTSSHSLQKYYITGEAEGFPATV

Row | SMILES | outcome
1 | N#Cc1ccc(N2CCN(C(=O)CCCCCn3c(=S)[nH]c4ccccc4c3=O)CC2)cc1 | inactive
2 | O=C(CCCCCCCn1c(=S)[nH]c2ccccc2c1=O)N1CCN(c2cccc(Cl)c2)CC1 | inactive
